Assay outcomes: PubChem BioAssay, several laboratories
In the library only some 4.6% were active in any assay of this set; here they are far more common.
Peg3 prom inh: inhibitors of Peg3 promoter; AID 588405; 360,000 tested, 1.7% active; inhibition, % at 20 µM; HeLa PEG-Prom luciferase reporter, luminescence, overnight;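 active means inhibition of at least 50% at 20 µM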
KKLEB tox: reduces viability of KKLEB cystic fibrosis airway cells. AID 602141. activity change (cytotoxicity), % at 5 µM. KKLEB CF airway cells viability, ATPlite luminescence, overnight; stronger effect = lower value; cells stimulated with P. aeruginosa culture filtrate. 360,000 tested, 0.36% active;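 active means corrected activity change at or below -50% at 5 µM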
ABHD5-PLIN5 inh: blocks binding of human ABHD5 to perilipin-5 | Q00G26+Q8WTS1 | Split G. princeps luciferase complementation, luminescence, 4 h | inhibition, % at 4 µM | 360,000 tested, 0.78% active;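 active means inhibition above the mean inhibition across every tested compound plus 3 SD, cut at about 22% in these data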;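 further: 0% = DMSO only wells and the 100% control is not disclosed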
CF NFkB inh: blocks PAF-induced NF-kB reporter in cystic fibrosis cells; 360,000 tested, 0.86% active; inhibition, % at 5 µM; KKLEB NF-kB-GFP reporter, GFP fluorescence overnight;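 active means at least 50% inhibition at 5 µM, scaled per plate between neutral and stimulator controls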;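 further: PAF is a Pseudomonas aeruginosa culture filtrate used as stimulus; plate controls were PAF-stimulated DMSO wells for no effect and unstimulated DMSO wells for full effect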
HIF-2a inh: inhibitors of HIF-2a. 786-0 RCC cells HIF-2a reporter, luciferase luminescence, overnight. inhibition, % at 18.8 µM. 360,000 tested, 0.72% active. AID 624352;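 active means inhibition of the luminescence signal of 40% or more relative to plate controls, in a single-dose primary screen at 18.75 µM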
Mdm2 MdmX PPI: disrupts the human Mdm2-MdmX interaction | AID 485346 | O15151+Q00987 | 330,000 tested, 3% active | inhibition, % at 8 µM | SaOS-2 split-luciferase Mdm2/MdmX complementation, luminescence;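 active means inhibition of at least 50% at 8 µM in the primary screen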
Target sequence (O15151 whole entry, looked up): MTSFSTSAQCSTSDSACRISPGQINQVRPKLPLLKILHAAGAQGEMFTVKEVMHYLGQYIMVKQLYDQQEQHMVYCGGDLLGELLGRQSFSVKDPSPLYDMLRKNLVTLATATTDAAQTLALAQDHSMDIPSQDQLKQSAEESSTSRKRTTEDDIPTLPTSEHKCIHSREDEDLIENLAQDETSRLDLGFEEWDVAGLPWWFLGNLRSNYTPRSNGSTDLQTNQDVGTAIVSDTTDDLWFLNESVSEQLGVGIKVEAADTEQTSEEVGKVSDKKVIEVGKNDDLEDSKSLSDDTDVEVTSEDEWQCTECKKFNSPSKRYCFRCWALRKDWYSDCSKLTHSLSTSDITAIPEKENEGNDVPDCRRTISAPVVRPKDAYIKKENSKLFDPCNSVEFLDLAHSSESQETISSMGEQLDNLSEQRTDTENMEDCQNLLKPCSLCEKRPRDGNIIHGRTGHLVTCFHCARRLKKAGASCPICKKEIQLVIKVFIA
Target sequence (Q00987 whole entry, looked up): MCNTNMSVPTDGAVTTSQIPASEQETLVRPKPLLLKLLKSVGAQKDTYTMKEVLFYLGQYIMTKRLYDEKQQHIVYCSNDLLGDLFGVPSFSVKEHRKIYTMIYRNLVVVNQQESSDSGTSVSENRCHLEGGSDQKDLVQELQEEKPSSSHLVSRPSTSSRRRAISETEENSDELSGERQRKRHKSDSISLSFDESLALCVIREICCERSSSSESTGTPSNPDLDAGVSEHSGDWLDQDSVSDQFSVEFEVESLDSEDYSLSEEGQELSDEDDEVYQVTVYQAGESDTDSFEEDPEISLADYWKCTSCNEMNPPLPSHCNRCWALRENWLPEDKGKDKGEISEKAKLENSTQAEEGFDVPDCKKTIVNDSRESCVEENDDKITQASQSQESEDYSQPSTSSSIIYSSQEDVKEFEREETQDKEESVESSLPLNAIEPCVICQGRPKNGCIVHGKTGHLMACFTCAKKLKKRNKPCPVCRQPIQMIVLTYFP
Mdm2 MdmX conf: confirmation of human Mdm2/MdmX interaction inhibitors; Mdm2-MdmX binding, luminescent assay; inhibition, % at 8 µM; 10,000 tested, 55% active; shares compounds with Mdm2 MdmX PPI
Full FLuc ctr: counter-screen for Mdm2/MdmX inhibitors: full-length luciferase. shares compounds with Mdm2 MdmX PPI. inhibition, % at 8 µM. 6,200 tested, 77% active. SaOS-2 full-length luciferase counterscreen, luminescence. AID 504607;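 active means mean inhibition at 8 µM reaching about 37%, which flags the compound as non-specific, limit read from the data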;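 further: p53-null SaOS-2 cells with luciferase driven by a doxycycline-inducible promoter; compound on cells about two nights before reading with doxycycline added after day one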
CF NFkB inh conf: CF NF-kB inhibition confirmation, single concentration. 1,300 tested, 64% active. inhibition, % at 5 µM. KKLEB CF airway cells, PAF-induced NF-kB-GFP fluorescence, overnight. shares compounds with CF NFkB inh;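 further: stimulus PAF is a Pseudomonas aeruginosa filtrate and not platelet activating factor; plate controls were DMSO wells with stimulus for no effect and unstimulated DMSO wells for full effect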
ABHD5-PLIN5 conf: confirmation of human ABHD5-PLIN5 interaction inhibitors; 2,200 tested, 67% active; AID 651612; biochemical ABHD5-PLIN5 interaction, luminescence; shares compounds with ABHD5-PLIN5 inh; inhibition, % at 4 µM; in the data active means inhibition above about 23%;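 further: 0% = DMSO vehicle wells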
HNF4 split-luc: active in HNF4 split-luciferase counter-screen for ABHD5-PLIN5 inhibitors. shares compounds with ABHD5-PLIN5 inh. HNF4 dimerization, luminescence, biochemical. inhibition, % at 4 µM. 2,200 tested, 77% active;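 active means mean inhibition across replicate wells exceeding the computed hit threshold, cut at about 13% in these data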;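 further: light from luciferase halves that rejoin when HNF4 fusion proteins dimerize; 0% = DMSO only wells and the 100% control is not given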
Active calls of the source: *; x = not tested or not shown; ! = not confirmed by another sample. Unless noted, no stated cut-off is given here; in the data, active means inhibition above about 40%; inactive means the rest.

SMILES | Peg3 prom inh | KKLEB tox | ABHD5-PLIN5 inh | CF NFkB inh | HIF-2a inh | Mdm2 MdmX PPI | Mdm2 MdmX conf | Full FLuc ctr | ABHD5-PLIN5 conf | HNF4 split-luc | others
Cc1ccc(C)c(C2=NNC(=O)CC2)c1 | 5 | 5 | 3 | -2 | 7 | -12 | x | x | x | x
CC(=O)Nc1cccc(NC(=O)c2cc(-c3cccnc3)nc3ccc(Br)cc23)c1 | 61* | -44 | 10 | 84* | -73 | 68* | 73* | 90* | x | x | CF NFkB inh conf=57*
O=C(COc1ccc2c3c(c(=O)oc2c1)CCCC3)NCc1ccccn1 | -18 | 7 | 5 | -22 | -17 | -5 | x | x | x | x
C=CC[C@]12CC=CC(=O)[C@@]1(O)O[C@H](c1ccc(OC)c(OC)c1)[C@H]2C | 24 | -19 | 27* | 62* | 38 | 50* | 30 | x | 50* | 36* | CF NFkB inh conf=58*
CC1CC(=O)N(CC(=O)NCc2ccc(F)cc2)c2ccccc2S1(=O)=O (stereo not drawn) | 10 | 6 | -1 | -13 | -3 | 19 | x | x | x | x
CC(C)NC(=O)CN1C(=O)c2ccccc2S1(=O)=O | 0 | 2 | -5 | 3 | 4 | -14 | x | x | x | x
COC(=O)C1Cc2ccccc2CN1C(=O)CCl (stereo not drawn) | 10 | -13 | 6 | 21 | 8 | 38 | x | x | x | x
O=C(c1ccc(F)cc1)C(CN1CCOCC1)c1ccccc1 (stereo not drawn) | 105* | -68* | 38* | 90* | 30 | 64* | 43* | 38* | 29* | 99*
Cc1ccc2c(c1)C(=O)C(=O)N2Cc1ccc(Cl)cc1 | -24 | -12 | 33* | 54* | -5 | 68* | 24 | x | 37* | 52* | CF NFkB inh conf=33
O=C(NCc1ccc2c(c1)OCO2)c1nc(S(=O)(=O)Cc2ccccc2)ncc1Cl | 106* | -22 | 54* | 84* | 19 | 63* | 45* | 14 | 87* | 106*
COC(=O)C1=C(C)N(Cc2ccccc2)C(=NCC(C)C)N[C@H]1c1cccc(C(F)(F)F)c1 | 103* | -3 | 24* | 24 | -9 | 99* | 51* | 26 | 14 | 2
CCCCCc1cc(=O)oc2c(C(CCN(CC)CC)c3cc(OC)c(OC)c(OC)c3)c(OC)cc(OC)c12 (stereo not drawn) | 105* | -11 | 27* | 12 | -7 | 100* | 39 | 32 | 16 | 2
Cc1ccc2[nH]c(=O)c(CN(Cc3ccco3)S(=O)(=O)c3c(C)ccc4nsnc34)cc2c1 | 19 | 4 | 25* | 12 | 18 | 55* | 6 | x | 33* | 43*
Nc1nc(/C=C/c2cccnc2)nc(-c2ccccc2O)n1 | 26 | -11 | 8 | 91* | -48 | 76* | 73* | 64* | x | x | CF NFkB inh conf=75*
COC(=O)c1c(NC(=S)Nc2ccc(F)cc2[N+](=O)[O-])sc2c1CCCCC2 | 6 | -9 | -4 | 5 | 12 | 0 | x | x | x | x
O=C(CN1C(=O)S/C(=C\c2ccccc2)C1=O)NNC(=O)c1ccccc1O | 2 | 6 | -2 | -18 | 11 | -11 | x | x | x | x
O=C1C(SCCO)=C(SCCO)C(=O)c2ccccc21 | 100* | -6 | 97* | 72* | 97* | 82* | 75* | 21 | 104* | 111*
CCOc1cc(-c2nccc3cc(OC)c(OC)cc23)cc(OCC)c1OCC | 10 | 1 | -12 | 12 | 13 | 45 | x | x | x | x
CN(C)C1CCN(C(=O)c2cccc(OC3CCN(S(=O)(=O)N(C)C)CC3)c2)C1 (stereo not drawn) | 13 | 4 | -2 | -9 | 0 | 12 | x | x | x | x
Cc1nnnn1/C(=C\c1ccccc1)C(=O)OCC(=O)NC1CCCCC1 | 76* | -19 | 25* | 5 | 13 | 62* | 45* | 45* | 55* | 62*
Cn1c(NCC2CCCCC2)nc2cc(-c3ccsc3)sc2c1=O | 14 | 1 | -7 | -21 | -2 | x | x | x | x | x
N#Cc1cc(Oc2cccc3cccnc23)c(-n2nnc3ccccc32)cc1C#N | 22 | -8 | 69* | -8 | 28 | 62* | 18 | x | 13 | 50*
CN(C)/N=C/C=C1\CCC/C(=C\c2ccc(F)c(F)c2)C1=O | 41 | -2 | 53* | -12 | -98 | 77* | 28 | 44* | 71* | 73*
CCc1cc2c(SCC(=O)N3CCN(C(=O)c4cccs4)CC3)ncnc2s1 | 14 | 0 | -5 | -16 | 10 | x | x | x | x | x
O=C1NC[C@@H](CCCCN2C[C@H](Cc3ccc(O)cc3)N(CCC3CCCCC3)C(=O)C2=O)N(CCc2ccc(O)cc2)C1=O | x | x | 3 | x | 6 | x | x | x | x | x
SMILES | Peg3 prom inh | KKLEB tox | ABHD5-PLIN5 inh | CF NFkB inh | HIF-2a inh | Mdm2 MdmX PPI | Mdm2 MdmX conf | Full FLuc ctr | ABHD5-PLIN5 conf | HNF4 split-luc | others
CCc1nnc(NC(=O)c2nc(S(=O)(=O)Cc3ccccc3)ncc2Cl)s1 | 104* | -94* | 34* | 90* | 54* | 100* | 49* | 6 | 69* | 48*
COC(=O)C1=C(C)NC(C)=C(C(=O)OCC(C)C)C1c1ccccc1[N+](=O)[O-] (stereo not drawn) | 33 | -1 | 36* | 83* | 25 | 72* | 65* | 23 | 36* | 95* | CF NFkB inh conf=58*
Cc1cc(C)n2c(=O)c3ccc(Cl)cc3nc2c1C#N | 8 | 0 | 2 | -79 | -18 | 3 | x | x | x | x
O=C(NCc1cc(C(F)(F)F)ccc1Cl)c1cccc2c1C(=O)c1ccc(N3CCCCC3)cc1S2(=O)=O | -3 | -7 | -4 | -5 | -2 | 26 | x | x | x | x
CC1(C)CC(=O)C=C(NC2=CC3OC(c4ccccc4)OCC3OC2=O)C1 (stereo not drawn) | 64* | -8 | 63* | 72* | 40 | 70* | 34 | 54* | 85* | 94* | CF NFkB inh conf=52*
NC(=NCCCCCCN=C(N)/N=C(\N)Nc1ccc(Cl)cc1)/N=C(\N)Nc1ccc(Cl)cc1 | 102*! | 23 | 34*! | 20 | 24 | 91* | 66* | 57* | 26* | 2
COCCCN1C(=O)C(CC(=O)NC2CCCCC2)CC(C(=O)N2CCCCCC2)=C1C (stereo not drawn) | x | x | -10 | x | -15 | x | x | x | x | x
